# Assay outcomes (PubChem BioAssay)
# Rows were chosen to be rich in hits. Some 4.6% of all compounds tested hit in one or more screens of this group.
# D1 agonist: agonists of human D1 dopamine receptor; HEK293 T-REx D1 cells, calcium flux, agonist mode; hit rate 1% among 360,000; P21728; activation, % at 2 µM; further: 0% is about no effect
# Target sequence (P21728 whole entry, looked up): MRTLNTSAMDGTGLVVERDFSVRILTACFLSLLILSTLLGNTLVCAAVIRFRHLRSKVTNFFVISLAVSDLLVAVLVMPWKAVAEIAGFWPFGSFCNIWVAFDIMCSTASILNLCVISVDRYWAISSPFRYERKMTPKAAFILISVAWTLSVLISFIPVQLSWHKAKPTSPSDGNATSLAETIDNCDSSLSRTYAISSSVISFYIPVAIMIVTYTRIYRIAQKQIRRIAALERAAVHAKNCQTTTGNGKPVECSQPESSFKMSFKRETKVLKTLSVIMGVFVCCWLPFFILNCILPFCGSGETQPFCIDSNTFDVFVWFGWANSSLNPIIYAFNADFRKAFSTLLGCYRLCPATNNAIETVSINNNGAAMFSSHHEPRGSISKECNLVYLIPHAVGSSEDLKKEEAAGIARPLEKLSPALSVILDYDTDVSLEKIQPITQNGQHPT
#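 Agonism was scored from calcium flux recorded over 180 s (1 read/s) after pintool compound addition, following a 10-cycle baseline. Cells were inducible force-coupled HEK293 TREx D1, plated overnight at 30 C and loaded with no-wash calcium dye.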
# TRHR enhancer: allosteric enhancers of human TRH receptor; P34981; TRHR cells, fluo-8 calcium fluorescence, EC20 TRH enhancement; enhancement, % at 2 µM; hit rate 0.66% among 360,000; AID 493056; in the data active means enhancement above about 30%; further: 0% is about no effect
#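 Enhancer read-out: after compound pinning and an initial kinetic agonist-mode read, an EC20 of TRH (10 nM final) was injected and fluo-8 calcium signal (Ex 480/Em 530) followed at 1 s/cycle for 100 cycles in TRHR-expressing cells.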
# D1 antag: human D1 dopamine receptor antagonism; HEK293 TREx D1 cells, calcium flux, dopamine EC80; stronger effect = lower value; activity change, negative = inhibition, % at 10 µM; hit rate 3.2% among 360,000; AID 504652; in the data active means activity change below about -30%; further: on the % scale 0 is the no-effect control and ±100 the full control effect
#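 Tetracycline-induced HEK293 Trex D1 cells, force-coupled to calcium, dye-loaded; compounds added and read 180 s, then EC80 dopamine added and calcium flux tracked kinetically another 180 s.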
# D1 PAM: enhances dopamine response at the human D1 receptor; potentiation, % at 10 µM; AID 504651; hit rate 0.036% among 360,000; P21728; HEK293 TREx D1 cells, calcium flux, dopamine EC20 potentiation; in the data active means potentiation above about 30%; further: 0% is about no effect
# TRHR ag: activates the human TRH receptor | P34981 | TRHR cells, calcium flux fluo-8, FDSS agonist mode | activation, % at 2 µM | hit rate 0.18% among 360,000 | AID 493084; further: 0% is about no effect
#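 Read-out: compound-evoked intracellular calcium rise in TRHR cells, fluo-8 dye, kinetic FDSS fluorescence at 1 s/cycle following a 10-cycle baseline. Cells cultured overnight before dye loading (30 min–1.5 h, RT).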
# Active calls of the source: *; . = not tested or not shown; ! = a repeat was not active. Unless noted, no stated cut-off is given here; in the data, active means activation above about 30%; inactive means the rest.
SMILES,D1 agonist,TRHR enhancer,D1 antag,D1 PAM,TRHR ag
Cc1cn2c(=O)c(S(=O)(=O)Nc3ccc(OC(F)(F)F)cc3)c(C)nc2s1,3,1,0,-6,-2
N#Cc1nc(Nc2ccc3ccccc3c2)nc(NC2CCCC2)n1,4,26,39,7,1
COc1ccc(-c2[nH]c(-c3ccc4c(c3)OCO4)nc2-c2ccccc2)cc1,3,-8,-76*,-5,-1
CCOC(=O)N1CCN(C(=O)c2ccc3c(c2)ncn3C2CCCC2)CC1,1,34*,-12,-5,-1
COc1ccc(N2CCN(c3ncccc3-c3nc(-c4ccccc4C)no3)CC2)cc1,5,-4,-31*,-1,0
COCCNC(=O)CSc1nc2ccccc2nc1Cc1ccc(C)cc1,-1,0,7,1,0
CCOc1ccc(CNS(=O)(=O)c2cc(CN3C(=O)c4cccnc4C3=O)ccc2OC)cc1,-1,2,-54*,3,-1
CCCSCCCNC(=O)C1CCN(C(=O)c2cnn(-c3ccccc3)c2-n2cccc2)CC1,0,0,0,-2,-2
CC(SCc1cc(=O)n2c([nH]c3ccccc32)c1C#N)C(=O)O (centres undefined),3,2,-32*,-4,2
CCS(=O)(=O)c1ncc(Cl)c(C(=O)Nc2ccc(S(=O)(=O)N3CCC(C)CC3)cc2)n1,2,19,-66*,-13,0
O=C(COC(=O)/C=C/c1cccs1)Nc1ccc2ccccc2c1,1,3,-35*,-3,1
COc1ccc(Cn2c(=O)c3oc4ccccc4c3n(Cc3ccccc3)c2=O)cc1,2,35*,-4,-1,0
COCCNc1c(-c2ccc(O)cc2)nc2ccc(Cl)cn12,0,0,-41*,-10,-1
C/C(N)=C(/C#N)C(=O)CSc1nnnn1-c1ccccc1,2,1,0,0,0
Cn1cc(S(=O)(=O)N2CCCCCC2)cc1C(=O)Nc1ccccc1F,-1,-4,12,-1,0
CCN(Cc1ccccc1)S(=O)(=O)c1cc(Br)cc2c1N(C(=O)C1CC1)CC2,4,-2,-1,0,1
O=c1[nH]c2ccccc2nc1/C=C/c1ccc(O)cc1,45*,9,1,-5,22
CCOc1ccc(Cn2nnc(C(=O)NCCc3ccc(Cl)cc3)c2N)cc1,1,-3,-37*,.,0
CC(=O)c1ccc(NC(=O)C(C)n2nc(-c3ccccc3)ccc2=O)cc1 (centres undefined),11,5,7,-1,2
Cc1ccc(NC(=O)C2CSC3(C)CCC(=O)N23)cc1S(=O)(=O)N1CCOCC1 (centres undefined),7,9,2,.,0
Cc1cc2c(s1)c1cnn(Cc3c(C)cc(F)cc3C)c(=O)c1n2C,1,4,1,2,1
Cc1nc2ccc(NC(=O)c3ccc(Cl)c([N+](=O)[O-])c3)cc2s1,0,-10,-2,2,0
Cc1cc(SCC(=O)N/N=C/c2ccc(O)c(O)c2)c(C)cc1Br,2,-2,-32*,-5,1
COc1ccc(OC)c(NC2=NC3(CCCC3)N=C(N)N2)c1,6,-6,-57*,-23,0
N#C/C(=C\c1ccc(-c2cccc(Cl)c2)o1)C(=O)Nc1cccc(C(F)(F)F)c1,17,6,6,-2,-1
SMILES,D1 agonist,TRHR enhancer,D1 antag,D1 PAM,TRHR ag
CCCOc1ccc(C2C(=O)N(C3CCCCC3)CC(=O)N2CCC2=CCCCC2)cc1OC (centres undefined),-5,0,-1,0,0
O=C(O)Cc1sc(Nc2ccccc2)nc1-c1ccccc1,-1,3,-2,-2,0
O=C(c1ccccc1)c1coc2ccc(O)c(Cl)c12,111*,-1,75,5,0
CCNc1nc(NCC)nc(Nn2cnnc2)n1,2,6,-38*,-8,0
CCC(C)c1ccccc1OCCCNC1CCCC1 (centres undefined),39*,2,-34*,2,3
Cc1ccc(CSc2nc3c([nH]c4ccccc43)c(=O)n2C)cc1,1,-7,-17,-7,0
Cc1nc(-c2ccccc2)sc1-c1ccc(SCC(=O)Nc2ccccc2)nn1,0,2,-2,-5,1
COC(=O)CSc1nc2c(cnn2-c2ccc(F)cc2)c(=O)[nH]1,1,-9,-33*!,-5,0
COc1ccc(NC(=O)C2CCCN(c3nnc(C)c4c(C)n(-c5ccccc5)nc34)C2)cc1Cl (centres undefined),3,5,4,0,-1
Cc1cc(OCC(O)CNC(C)c2ccccc2)ccc1C(C)C (centres undefined),30*,10,48,0,3
CC1CCN(S(=O)(=O)c2ccc3c(c2)CC(C)N3C(=O)C2CCC2)CC1 (centres undefined),12,-7,-34*,-13,0
COc1ccc(CC(C)CC(=O)NCCc2ccc(OC)c(OC)c2)cc1 (centres undefined),1,-11,-75*,-2,0
Cc1ccccc1CN1CCc2c(OCC(=O)N3CCCCC3)cccc2C1=O,3,-4,-41*,-2,0
COC(=O)c1c(C)oc(C)c1S(=O)(=O)NCC1CC1,3,2,-5,-11,-1
CCCCNC(=O)CSC1=Nc2ccccc2C2=NC(CCC(=O)NCc3ccccc3OC)C(=O)N12 (centres undefined),0,2,2,-2,0
O=C(CSc1n[nH]c(-c2ccccn2)n1)Nc1ccccc1,2,5,-11,-8,1
COc1ccccc1CNC(=O)COc1cc(=O)n(C)c2ccccc12,0,2,-4,-5,0
O=C(Cc1ccc(-n2cccc2)cc1)NCc1cccs1,1,-2,-34*,-9,-1
O=S(=O)(c1cccc(Cl)c1)c1nnn2c1nc(NC1CCCC1)c1sccc12,6,8,-72*,-8,0
COc1ccc(-c2noc(COc3ccc(C)c(C)c3)n2)cc1OC,9,-8,-45*,-5,1
COc1cccc(NC(=O)Cn2c(=O)n(Cc3nc(-c4ccccc4)no3)c(=O)c3ccccc32)c1,4,2,11,0,1
CC(=O)Nc1ccc(S(=O)(=O)N2CCC(C(=O)NCCC(=O)Nc3nccs3)CC2)cc1,2,3,-5,-4,0
COc1ccc(/C=C2\SC(=S)N(c3cccnc3)C2=O)cc1,5,-12,8,3,0
COc1cc(C)nc(NS(=O)(=O)c2ccccc2)n1,2,23,-37*,-2,0
COc1ccccc1CNC(=O)c1cc2sccc2n1Cc1ccc(Cl)cc1,4,-6,-3,-2,1
CC1(C)Cc2cccc(C(=O)Nc3ccc(Cl)cc3)c2O1,4,7,-34*,-4,0
